According to PubChem BioAssay (NCATS):
Inconclusive results are not listed. Activity calls are given as the source filed them. Unless noted, the call rests on the fitted dose curve; in most records, active means well fitted curve in the direction sought with a large enough effect; inconclusive means small, poorly fitted or top-dose-only effect, or another doubt; inactive means no such curve, though single readings can be large; an effect the other way counts as inactive or inconclusive.

Experiments:
[1] = biological target: Cytochrome P450 3A4 (Homo sapiens) (UniProt P08684); assay: qHTS Assay for Inhibitors and Substrates of Cytochrome P450 3A4 (AID 884); further: nearly all actives have a fitted effect of over 50% in size; further: potency means the concentration at half of the fitted maximal effect
Cytochrome P450 3A4 (Homo sapiens), sequence (P08684 whole entry, looked up): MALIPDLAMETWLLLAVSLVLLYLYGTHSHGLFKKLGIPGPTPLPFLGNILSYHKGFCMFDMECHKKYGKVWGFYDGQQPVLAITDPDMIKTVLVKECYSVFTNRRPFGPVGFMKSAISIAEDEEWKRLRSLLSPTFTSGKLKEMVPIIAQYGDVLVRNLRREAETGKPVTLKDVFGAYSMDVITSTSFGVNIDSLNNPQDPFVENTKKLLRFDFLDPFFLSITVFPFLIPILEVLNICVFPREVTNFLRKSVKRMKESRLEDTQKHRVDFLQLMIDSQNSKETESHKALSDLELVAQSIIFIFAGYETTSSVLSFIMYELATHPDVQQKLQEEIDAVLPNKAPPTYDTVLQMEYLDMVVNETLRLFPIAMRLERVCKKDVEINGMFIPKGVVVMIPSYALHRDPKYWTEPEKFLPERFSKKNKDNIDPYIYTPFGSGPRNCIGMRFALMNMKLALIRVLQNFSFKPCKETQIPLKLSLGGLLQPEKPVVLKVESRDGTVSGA
How it was run: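 Luminescent readout of luciferin produced by CYP3A4 (20 nM) dealkylation of Luciferin-PPXE, 25 uM (its KM). NADPH-driven reaction ran 60 min at RT after 10 min compound preincubation; data scaled to 57 uM ketoconazole as 100% inhibition.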

[2] = Confirmation and Secondary Assay for Modulators of Hemoglobin Beta Chain Splicing at IVS2 654 locus (AID 910);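 further: HeLa cells stably carrying EGFP split by mutant beta-globin IVS2-654 intron; % of control where 0% means no effect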
How it was run: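 HeLa cells stably expressing EGFP interrupted by β-globin IVS2-654 intron, seeded overnight in Opti-MEM/2% FCS, then treated 2 days at 37 °C. Restored splicing read as total peak GFP intensity per well by laser scanning cytometry (488 nm excitation, 500–520 nm emission); 500 nM antisense PNA as control.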

[3] = Confirmation and Secondary Assay for Modulators of Hemoglobin Beta Chain Splicing at IVS2 705 locus (AID 930);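 further: HeLa cells stably expressing the EGFP-705 splicing reporter; GFP fluorescence per well restored by corrected splicing of the IVS2-705 intron in EGFP; % of control where 0% means no effect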
How it was run: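 Splice-correction reporter: EGFP cDNA split by beta-globin intron 2 bearing the 705 mutation, stably in HeLa. Compound incubation 2 days, 37C; fluorescent objects 5-250 µm summed per well.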

[4] = biological target: Ubiquitin carboxyl-terminal hydrolase 1 (Homo sapiens) (UniProt O94782); assay: Inhibitors of USP1/UAF1: Pilot qHTS (AID 504865);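 further: rhodamine fluorescence freed from ubiquitin-rhodamine substrate followed over time; top concentration of the series differs between compounds; on the % scale 0 is the no-effect control and ±100 the full control effect; nearly all actives have a fitted effect of over 35% in size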
Ubiquitin carboxyl-terminal hydrolase 1 (Homo sapiens), sequence (O94782 whole entry, looked up): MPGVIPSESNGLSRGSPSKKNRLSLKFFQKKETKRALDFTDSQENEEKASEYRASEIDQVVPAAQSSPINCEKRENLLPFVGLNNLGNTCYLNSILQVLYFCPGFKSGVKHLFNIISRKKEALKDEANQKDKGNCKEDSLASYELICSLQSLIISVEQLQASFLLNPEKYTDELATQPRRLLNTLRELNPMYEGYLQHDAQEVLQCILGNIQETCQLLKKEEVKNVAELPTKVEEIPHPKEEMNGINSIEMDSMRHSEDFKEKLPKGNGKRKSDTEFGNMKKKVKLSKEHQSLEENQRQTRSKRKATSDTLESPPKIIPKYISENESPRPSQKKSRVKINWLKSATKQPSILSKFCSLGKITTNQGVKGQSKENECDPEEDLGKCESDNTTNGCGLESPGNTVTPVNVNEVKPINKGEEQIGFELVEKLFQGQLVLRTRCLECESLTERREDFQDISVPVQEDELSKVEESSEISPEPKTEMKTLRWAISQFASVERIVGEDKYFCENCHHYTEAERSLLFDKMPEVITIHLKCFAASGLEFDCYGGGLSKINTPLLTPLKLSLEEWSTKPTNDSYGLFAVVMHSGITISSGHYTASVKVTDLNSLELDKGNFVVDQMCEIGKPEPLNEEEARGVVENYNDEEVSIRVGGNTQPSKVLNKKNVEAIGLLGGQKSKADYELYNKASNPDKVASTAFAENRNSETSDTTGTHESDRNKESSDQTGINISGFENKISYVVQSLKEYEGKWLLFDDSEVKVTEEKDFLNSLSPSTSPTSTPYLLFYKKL
How it was run: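 Enzyme-free wells gave the negative control, while test wells held 1nM USP1/UAF1 preincubated with compound for 15 min at room temperature. Ub-Rho at 150nM final started the reaction, and fluorescence at 480/540 nm was recorded kinetically.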

[5] = biological target: Rap guanine nucleotide exchange factor 3 (Homo sapiens) (UniProt O95398); assay: Confirmatory qHTS for agonist of cAMP-regulated guanine nucleotide exchange factor 3 (EPAC1) (AID 1645881);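 further: EPAC1 catalysed release of BODIPY-GDP from Rap1B seen as fluorescence loss; 100% = effect of cAMP agonist control; nearly all actives have a fitted effect of over 75% in size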
Rap guanine nucleotide exchange factor 3 (Homo sapiens), sequence (O95398 whole entry, looked up): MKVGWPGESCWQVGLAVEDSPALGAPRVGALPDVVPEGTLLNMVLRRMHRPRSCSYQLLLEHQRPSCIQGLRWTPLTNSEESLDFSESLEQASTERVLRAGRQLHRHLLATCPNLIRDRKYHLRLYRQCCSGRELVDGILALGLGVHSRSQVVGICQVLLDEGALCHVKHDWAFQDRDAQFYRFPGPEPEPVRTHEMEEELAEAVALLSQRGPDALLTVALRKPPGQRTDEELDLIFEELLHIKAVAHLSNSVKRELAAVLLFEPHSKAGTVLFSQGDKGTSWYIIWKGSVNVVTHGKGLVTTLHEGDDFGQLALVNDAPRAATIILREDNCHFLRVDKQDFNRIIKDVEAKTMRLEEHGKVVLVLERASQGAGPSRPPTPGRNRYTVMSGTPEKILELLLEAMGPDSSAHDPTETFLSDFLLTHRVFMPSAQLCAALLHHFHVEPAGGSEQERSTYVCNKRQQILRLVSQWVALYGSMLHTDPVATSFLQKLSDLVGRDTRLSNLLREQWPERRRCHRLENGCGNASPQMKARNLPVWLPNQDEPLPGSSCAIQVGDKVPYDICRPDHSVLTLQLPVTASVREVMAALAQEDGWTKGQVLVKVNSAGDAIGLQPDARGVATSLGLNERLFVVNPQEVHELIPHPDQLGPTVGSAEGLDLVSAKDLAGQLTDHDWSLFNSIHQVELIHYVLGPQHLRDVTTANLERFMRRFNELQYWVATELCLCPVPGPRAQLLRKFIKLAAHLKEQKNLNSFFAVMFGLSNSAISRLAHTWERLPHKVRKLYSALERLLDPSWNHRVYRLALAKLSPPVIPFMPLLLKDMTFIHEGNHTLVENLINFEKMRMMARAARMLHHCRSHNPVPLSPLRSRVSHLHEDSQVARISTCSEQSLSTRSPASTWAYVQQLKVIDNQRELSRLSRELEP

[6] = biological target: Rap guanine nucleotide exchange factor 4 (Homo sapiens) (UniProt Q8WZA2); assay: Confirmatory qHTS for agonist of cAMP-regulated guanine nucleotide exchange factor 4 (EPAC2) (AID 1645884);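 further: nucleotide exchange releases bodipy-GDP from Rap1 and this lowers its fluorescence; on the % scale 0 is the no-effect control and ±100 the full control effect; nearly all actives have a fitted effect of over 65% in size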
Rap guanine nucleotide exchange factor 4 (Homo sapiens), sequence (Q8WZA2 whole entry, looked up): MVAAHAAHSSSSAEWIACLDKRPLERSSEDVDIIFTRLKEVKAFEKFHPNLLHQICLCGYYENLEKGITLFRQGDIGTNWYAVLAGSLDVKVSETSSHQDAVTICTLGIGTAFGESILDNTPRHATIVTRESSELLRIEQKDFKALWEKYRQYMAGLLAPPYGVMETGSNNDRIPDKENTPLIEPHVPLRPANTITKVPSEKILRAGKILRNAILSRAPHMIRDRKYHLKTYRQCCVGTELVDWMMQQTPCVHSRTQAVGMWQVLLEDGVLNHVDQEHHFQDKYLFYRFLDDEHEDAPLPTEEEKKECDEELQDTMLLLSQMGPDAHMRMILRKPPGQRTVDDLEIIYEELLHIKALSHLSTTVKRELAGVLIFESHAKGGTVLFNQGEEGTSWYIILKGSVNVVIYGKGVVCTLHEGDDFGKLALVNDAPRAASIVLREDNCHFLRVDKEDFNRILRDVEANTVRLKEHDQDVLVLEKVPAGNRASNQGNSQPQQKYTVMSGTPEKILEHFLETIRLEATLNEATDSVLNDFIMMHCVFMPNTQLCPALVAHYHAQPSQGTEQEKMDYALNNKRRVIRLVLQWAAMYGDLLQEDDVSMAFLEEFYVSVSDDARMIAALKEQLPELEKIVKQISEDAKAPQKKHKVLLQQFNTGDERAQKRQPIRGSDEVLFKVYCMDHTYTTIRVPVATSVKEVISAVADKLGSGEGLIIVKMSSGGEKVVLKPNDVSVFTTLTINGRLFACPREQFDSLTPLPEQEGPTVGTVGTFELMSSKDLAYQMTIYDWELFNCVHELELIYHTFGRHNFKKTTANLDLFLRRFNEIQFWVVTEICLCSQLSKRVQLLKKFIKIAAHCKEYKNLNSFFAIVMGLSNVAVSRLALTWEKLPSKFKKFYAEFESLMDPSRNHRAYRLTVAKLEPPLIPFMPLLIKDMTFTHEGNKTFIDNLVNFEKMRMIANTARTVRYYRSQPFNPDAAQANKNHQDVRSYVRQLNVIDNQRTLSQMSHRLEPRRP

[7] = biological target: Rap guanine nucleotide exchange factor 4 (Homo sapiens) (UniProt Q8WZA2); assay: Confirmatory qHTS for antagonist of cAMP-regulated guanine nucleotide exchange factor 4 (EPAC2) (AID 1645885); further: on the % scale 0 is the no-effect control and ±100 the full control effect; nearly all actives have a fitted effect of over 25% in size
[8] = biological target: Rap guanine nucleotide exchange factor 3 (Homo sapiens) (UniProt O95398); assay: Counterscreen qHTS for antagonist of cAMP-regulated guanine nucleotide exchange factor 3 (EPAC1) (AID 1645888);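 further: fluorescence loss as bound BODIPY-GDP is released from Rap1B; % of control where 0% means no effect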
How it was run: (§1)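 Rap1B–BODIPY-GDP (250 nM) with 50 uM GDP; compounds pin-transferred to 9.74 nM–152 uM final (activator) or from 7.32 nM upwards (inhibitor). Fluorescence Ex/Em 480/540 nm read at 5 and 30 min, then after adding cAMP or buffer, at room temperature.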

[9] = biological target: Rap guanine nucleotide exchange factor 3 (Homo sapiens) (UniProt O95398); assay: Counterscreen qHTS for agonist of cAMP-regulated guanine nucleotide exchange factor 3 (EPAC1) (AID 1645889); further: % of control where 0% means no effect; nearly all actives have a fitted effect of over 40% in size
How it was run: as §1

[10] = AP1 Signaling Pathway (AID 357; active means well fitted curve in either direction with a large enough effect, not every such curve was filed as active;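 further: ME-180 reporter cells stimulated with EGF at its EC50 level; on the % scale 0 is the no-effect control and ±100 the full control effect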)
How it was run: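 Read-out was the 460nm/530nm emission ratio (excitation 405nm) after CCF4 loading for 2.5 hours at room temperature. Cells carried an AP-1-driven beta-lactamase reporter, were stimulated with EC50 EGF plus compound for 5 hours, and AC50 values came from titrations.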

[11] = biological target: Cytochrome P450 1A2 (Homo sapiens) (UniProt P05177); assay: p450-cyp1a2 (AID 410; calls by dose curve;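 further: -100% = full effect of reference inhibitor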)
Cytochrome P450 1A2 (Homo sapiens), sequence (P05177 whole entry, looked up): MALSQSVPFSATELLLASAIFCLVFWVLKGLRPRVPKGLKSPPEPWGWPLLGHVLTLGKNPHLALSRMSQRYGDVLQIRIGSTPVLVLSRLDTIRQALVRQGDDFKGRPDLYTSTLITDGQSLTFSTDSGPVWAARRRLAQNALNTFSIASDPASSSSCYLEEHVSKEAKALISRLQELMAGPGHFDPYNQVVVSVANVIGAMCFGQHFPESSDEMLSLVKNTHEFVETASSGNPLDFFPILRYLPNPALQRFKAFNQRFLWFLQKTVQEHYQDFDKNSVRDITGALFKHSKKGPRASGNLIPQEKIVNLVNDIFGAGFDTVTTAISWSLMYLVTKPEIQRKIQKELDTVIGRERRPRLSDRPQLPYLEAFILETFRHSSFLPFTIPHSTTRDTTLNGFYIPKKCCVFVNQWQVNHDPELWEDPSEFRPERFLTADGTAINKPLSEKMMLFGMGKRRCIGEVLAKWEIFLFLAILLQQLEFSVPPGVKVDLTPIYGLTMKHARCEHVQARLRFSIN
How it was run: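 Luminescent demethylation readout: Luciferin-ME (100uM, equal to Km) turned over by 20nM CYP1A2 for 60 min at room temperature after NADPH regeneration addition, following 10 min compound preincubation. Normalization used 57 uM furafylline as full inhibition.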

[12] = NFAT Signaling Pathway (AID 444; active means well fitted curve in either direction with a large enough effect, not every such curve was filed as active;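 further: carbachol stimulus at about its EC50 of 1 µM final; on the % scale 0 is the no-effect control and ±100 the full control effect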); settings: Jurkat NFAT-bla M1, carbachol, beta-lactamase ratio, 5 h; at 17.2 µM (top of the series) unless noted
How it was run: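 Jurkat cells with NFAT-driven β-lactamase reporter and co-expressed M1 receptor, stimulated with carbachol (final 1 uM, ~EC50), compound titration, 5 h at 37 °C. CCF4 loaded 1 h at RT; 460/530 nm ratio gave %activity and AC50.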

[13] = Stat Signaling Pathway (AID 446; active means well fitted curve in either direction with a large enough effect, not every such curve was filed as active;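 further: ME-180 cervical cancer cells given 40 pM IL-6 alongside compound; SIE-controlled beta-lactamase reporter measured as 460/530 nm FRET emission ratio; on the % scale 0 is the no-effect control and ±100 the full control effect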)
How it was run: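 Emission at 460 and 530 nm (excitation 405 nm) reports SIE-controlled beta-lactamase in ME-180 cells. Cells received compound with 40 pM IL-6 for 5 hrs at 37 C; data scaled between 300 pM IL-6 and 125 nM JAK-inhibitor controls.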

[14] = biological target: Glucocorticoid receptor (Homo sapiens) (UniProt P04150); assay: GR-EFC Redistribution (AID 451; calls by dose curve; further: potency means the concentration at half of the fitted maximal effect); settings: CHO-K1 GR-EFC translocation, beta-gal luminescence, 2 h
How it was run: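 CHO-K1 cells expressing nuclear EA and GR-ED fragments of b-gal; compounds titrated up to 46 uM final, 2 h at 37 C. GR nuclear translocation read as complemented b-gal luminescence after 1 h RT detection.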

[15] = biological target: Mitogen-activated protein kinase 10 (Mus musculus) (UniProt Q61831); assay: JNK3 AlphaScreen Assay (AID 530; active means well fitted curve in either direction with a large enough effect, not every such curve was filed as active;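 further: kinase came from lysate of stimulated human HepG2 cells; signal reports phosphorylation of biotinylated GST-cJun 1-79 at Ser73 with 10 µM ATP; on the % scale 0 is the no-effect control and ±100 the full control effect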)
How it was run: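 Activity was read by AlphaScreen after JNK3-containing HepG2 lysate (cytokine pre-activated) phosphorylated biotinylated GST-cJun with 10 uM ATP at room temperature. Phospho-Ser73 cJun antibody with Protein-A acceptor beads provided detection.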

[16] = biological target: 3',5'-cyclic-AMP phosphodiesterase 4B (Homo sapiens) (UniProt Q07343); assay: qHTS Assay for Inhibitors of PDE-IV (AID 607; active means well fitted activation curve with a large enough effect in the main read-out, with a control signal flat, not every such curve was filed as active; further: % of control where 0% means no effect)
How it was run: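 The readout is membrane depolarisation from a cAMP-sensing CNG channel, detected with a potential dye at ex 535/em 590. Cells were HEK293-derived (endogenous PDE-IV) at 1000 cells/well, titrated up to 22.9 uM final.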

[17] = biological target: Cytochrome P450 2C9 (Homo sapiens) (UniProt P11712); assay: qHTS Assay for Inhibitors and Substrates of Cytochrome P450 2C9 (AID 883); further: on the % scale 0 is the no-effect control and ±100 the full control effect; nearly all actives have a fitted effect of over 60% in size
Cytochrome P450 2C9 (Homo sapiens), sequence (P11712 whole entry, looked up): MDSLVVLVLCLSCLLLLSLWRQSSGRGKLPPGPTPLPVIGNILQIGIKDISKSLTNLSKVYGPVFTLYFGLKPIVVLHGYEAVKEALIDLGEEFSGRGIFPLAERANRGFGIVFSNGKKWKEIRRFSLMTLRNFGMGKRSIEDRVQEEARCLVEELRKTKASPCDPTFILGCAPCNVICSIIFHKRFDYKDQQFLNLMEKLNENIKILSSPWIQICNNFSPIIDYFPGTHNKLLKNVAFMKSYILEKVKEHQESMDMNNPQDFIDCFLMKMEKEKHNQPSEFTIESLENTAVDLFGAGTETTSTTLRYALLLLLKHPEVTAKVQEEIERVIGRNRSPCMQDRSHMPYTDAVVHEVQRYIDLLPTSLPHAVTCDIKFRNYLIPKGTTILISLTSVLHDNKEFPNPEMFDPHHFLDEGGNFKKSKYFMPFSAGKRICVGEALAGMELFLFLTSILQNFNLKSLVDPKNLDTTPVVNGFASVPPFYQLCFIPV
How it was run: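 10nM CYP2C9 + 100uM Luciferin-H (=KM), 25mM KPO4; cpd 10 min 37C; NADPH regen, 60 min 37C; stop/detect with P450 Glo-Buffer 20 min; luminescence. Norm. to 57uM sulphaphenazole as full inhibition.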

[18] = biological target: DNA dC->dU-editing enzyme APOBEC-3G (Homo sapiens) (UniProt Q9HC16); assay: qHTS for inhibitors of Vif-A3G interactions: Validation (AID 588379); further: 0% is about no effect
DNA dC->dU-editing enzyme APOBEC-3G (Homo sapiens), sequence (Q9HC16 whole entry, looked up): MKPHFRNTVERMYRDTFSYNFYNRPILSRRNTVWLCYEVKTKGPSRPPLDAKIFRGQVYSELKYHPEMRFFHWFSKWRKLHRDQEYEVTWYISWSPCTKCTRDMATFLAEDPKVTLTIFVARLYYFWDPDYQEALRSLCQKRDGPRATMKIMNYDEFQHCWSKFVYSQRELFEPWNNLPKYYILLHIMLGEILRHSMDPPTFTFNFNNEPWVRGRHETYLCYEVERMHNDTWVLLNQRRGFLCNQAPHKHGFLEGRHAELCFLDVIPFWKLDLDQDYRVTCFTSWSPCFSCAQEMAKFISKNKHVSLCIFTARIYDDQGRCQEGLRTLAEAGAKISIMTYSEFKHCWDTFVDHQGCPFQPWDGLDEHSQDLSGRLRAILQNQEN
How it was run: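 Yellow fluorescence (Ex 488, Em 500-530) of Vif-coexpressing HeLa A3G-eYFP cells, scanned by Acumen cytometer, reports blocked A3G degradation. Cells plated at 700/well overnight at 37 deg C before compound addition, then a further overnight compound incubation at 37 deg C.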

CC1(C)CC2/C(CO)=C/C=C/[C@](C)(O)CC[C@]21O (some centres undefined)
active: Potency [1] 15.8 µM
inactive: Potency [2] | Potency [3] | Potency [4]

COc1ccc(-c2cc(=O)c3c(O)c(OC)c(O[C@@H]4OC(COC5OC(C)C(O)C(O)[C@@H]5O)C(O)C(O)C4O)cc3o2)cc1 (some centres undefined)
inactive: Potency [1] | Potency [2] | Potency [3]

Cc1ccc(NC(=O)c2c(NC(=O)C(F)(F)F)sc3c2CCCCC3)cc1
inactive: Potency [5] | Potency [6] | Potency [7] | Potency [8]

O=c1c2ccccc2[nH]c(=S)n1-c1cccc(S(=O)(=O)N2CCCC2)c1
inactive: Potency [5] | Potency [6] | Potency [7] | Potency [8] | Potency [9]

COc1cccc(NC(=O)c2csc3c2CCCC3)c1
inactive: Potency [5] | activation [6] 8.66% [at 17.1 µM, percent relative to cAMP agonist control] | Potency [7] | activity change, negative = inhibition [8] -28.5% [at 30.8 µM]

O=C(/C=C\c1ccc(O)c(O)c1)O[C@@H]1C[C@](O)(C(=O)O)C[C@@H](O)[C@@H]1O
inactive: outcome [10] | Potency [11] | activity change, negative = inhibition [12] -0.271% | outcome [13] | Potency [14] > 20.6 µM | Potency [15] | outcome [16] | Potency [17] | Potency [4]

CCOC(=O)c1sc(NC(=O)c2ccncc2)nc1C
inactive: Potency [5] | Potency [6] | Potency [7] | Potency [8] | Potency [9]

CC(OC(=O)CN1C(=O)COc2ccccc21)C(=O)NCc1ccc(F)cc1 (centres undefined)
inactive: Potency [5] | Potency [6] | Potency [7] | Potency [8] | Potency [9]

O=C(O)C1(O)C[C@H](O)C(O)[C@@H](O)C1 (some centres undefined)
inactive: Potency [1] | Potency [4] | outcome [18]

CCOc1ccc(/C=C/C(=O)c2cc(Br)ccc(=O)c2O)cc1
inactive: Potency [5] | Potency [6] | Potency [7] | Potency [8] | Potency [9]

OC[C@H]1O[C@H](OCCc2ccc(O)cc2)[C@H](O)[C@@H](O)[C@@H]1O
inactive: Potency [5] | Potency [6] | Potency [7] | Potency [8]

O=C(Cc1ccccc1)NO
inactive: Potency [1] | Potency [3] | Potency [4]

Cc1cc2oc(=O)c3c(c2cc1OC(=O)c1ccco1)CCCC3
inactive: Potency [5] | Potency [6] | Potency [7] | Potency [8] | Potency [9]
